Results: PubChem BioAssay (NCI)
The panel holds about 79,000 compounds, 15% with a hit somewhere; the sample as a whole holds those more often. Values without a mark were called inactive. The source made the active and inactive calls. Rule as the data show it: active = growth inhibition above about 70%; inactive = the rest.

Legend:
[1] = NCI Yeast Anticancer Drug Screen. Data for the rad52 strain (AID 147);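 also: 0% = growth of vehicle-treated control cultures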; conditions: S. cerevisiae rad52 mutant growth inhibition, hits give high values
Summary of the method: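 Genetically altered yeast (DNA damage repair defect) treated with compound; inhibition calculated relative to vehicle.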

[2] = NCI Yeast Anticancer Drug Screen. Data for the wt1 strain (AID 149);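 also: 0% = growth of vehicle-treated wt1 cultures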; conditions: S. cerevisiae wt1 strain (SPY 50644) growth inhibition, hits give high values
Summary of the method: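 Compounds are added to wt1 yeast cultures. Growth is then measured. Inhibition is expressed relative to vehicle-treated controls.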

[3] = NCI Yeast Anticancer Drug Screen. Data for the rad50 strain (AID 155);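 also: 0% = growth of vehicle-only cultures of the same strain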; conditions: S. cerevisiae rad50 strain growth inhibition, hits give high values
Summary of the method: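 Inhibition values express reduced yeast growth in compound-treated cultures relative to vehicle-treated controls.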

[4] = NCI Yeast Anticancer Drug Screen. Data for the mec2-1 strain (AID 157); conditions: S. cerevisiae mec2-1 strain, hits give high values
Summary of the method: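 Cells of the genetically defined mec2-1 yeast strain are incubated with test compound. Inhibition of growth is calculated against vehicle-treated controls.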

[5] = NCI Yeast Anticancer Drug Screen. Data for the rad14 strain (AID 159);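 also: 0% = growth of vehicle-treated control cultures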; conditions: S. cerevisiae rad14 strain growth inhibition, hits give high values
Summary of the method: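 A mutant yeast strain defective in DNA damage repair is treated with compound; inhibition of its growth is scored against untreated, vehicle-exposed cultures.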

[6] = NCI Yeast Anticancer Drug Screen. Data for the sgs1 mgt1 strain (AID 161);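 also: 0% = growth of cultures given vehicle only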; conditions: S. cerevisiae sgs1 mgt1 strain, hits give high values
Summary of the method: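 Inhibition of yeast growth, normalised to vehicle-treated controls, is reported for a strain bearing genetic alterations in DNA damage repair.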

[7] = NCI Yeast Anticancer Drug Screen. Data for the CLN2oe strain (AID 163);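 also: 0% = growth of vehicle-only control cultures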; conditions: S. cerevisiae CLN2oe strain, hits give high values
Summary of the method: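 Strain altered in cell-cycle control, incubated with compound; growth compared to solvent-treated controls.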

[8] = NCI Yeast Anticancer Drug Screen. Data for the cln2 rad14 strain (AID 165);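 also: 0% = growth equal to vehicle treated cultures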; conditions: S. cerevisiae cln2 rad14 strain, hits give high values
Summary of the method: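 The screen exposed genetically defined yeast (cln2 rad14) to test compounds and scored growth inhibition relative to vehicle-treated controls.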

[9] = NCI Yeast Anticancer Drug Screen. Data for the bub3 strain (AID 167); conditions: S. cerevisiae bub3 mutant strain, hits give high values
Summary of the method: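 Steps: expose the mutant yeast strain to compound; grow alongside vehicle-treated cultures; measure growth; express inhibition against the vehicle cultures.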

[10] = NCI Yeast Anticancer Drug Screen. Data for the wt2 strain (AID 169);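 also: 0% = growth of vehicle-treated yeast cultures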; conditions: S. cerevisiae wt2 strain growth inhibition, hits give high values
Summary of the method: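 Steps: yeast strain treated with compound; growth recorded; inhibition calculated relative to cultures given vehicle alone.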

[11] = NCI Yeast Anticancer Drug Screen. Data for the mlh1 strain (AID 171);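 also: 0% = growth of vehicle-treated control cultures of the same strain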; conditions: S. cerevisiae mlh1 strain growth inhibition, hits give high values
Summary of the method: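 Yeast screen: mutant strain plus compound, growth scored against vehicle control wells.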

[12] = NCI Yeast Anticancer Drug Screen. Data for the sgs1 strain (AID 173);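 also: 0% = growth of vehicle-only control cultures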; conditions: S. cerevisiae sgs1 mutant, hits give high values
Summary of the method: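 Inhibition of yeast growth served as the measure. The mutant strain was treated with each compound, and growth was normalised to cultures receiving vehicle alone.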

[13] = NCI Yeast Anticancer Drug Screen. Data for the mlh1 rad18 strain (AID 175); conditions: S. cerevisiae mlh1 rad18 strain growth inhibition, hits give high values
Summary of the method: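 Compound-treated yeast growth, normalised to vehicle controls. Strain bears defined DNA repair mutations.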

[14] = NCI Yeast Anticancer Drug Screen. Data for the rad18 strain (AID 177); conditions: S. cerevisiae rad18 mutant growth inhibition, hits give high values
Summary of the method: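 Inhibition values reflect reduced yeast growth compared with vehicle-treated controls, using a strain engineered with a DNA damage repair defect.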

[15] = NCI Yeast Anticancer Drug Screen. Data for the rad50EPP+ strain (AID 151);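 also: 0% = growth of vehicle-treated control cultures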; conditions: S. cerevisiae rad50 mutant strain, hits give high values
Summary of the method: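 Strain rad50EPP+; compound exposure; % growth inhibition vs vehicle.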

[16] = NCI Yeast Anticancer Drug Screen. Data for the mgt1 strain (AID 153); conditions: S. cerevisiae mgt1 mutant growth inhibition, hits give high values
Summary of the method: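 Read-out: yeast growth inhibition vs vehicle control. Strain mgt1, drawn from a panel altered in DNA damage repair or cell cycle control.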

[17] = at 5.0 µM (retest, dose inferred, filed as 0.5)
[18] = at 50.0 µM (retest, dose inferred, filed as 5.0)

CCN(CC)CC[n+]1ccc2c(C)c3[nH]c4ccc(O)cc4c3c(C)c2c1
growth inhibition ([1]; at 1.2 µM): 13% | growth inhibition ([1]; at 3.7 µM): 41% | growth inhibition ([1]; at 11.0 µM): 67% | growth inhibition ([1]; at 33.0 µM): 87% (active) | growth inhibition ([1]; at 100.0 µM): 95% (active) | growth inhibition ([2]; at 1.2 µM): 0% | growth inhibition ([2]; at 3.7 µM): -1% | growth inhibition ([2]; at 11.0 µM): 3% | growth inhibition ([2]; at 33.0 µM): 4% | growth inhibition ([2]; at 100.0 µM): 8% | growth inhibition ([3]; at 1.2 µM): 13% | growth inhibition ([3]; at 3.7 µM): 42% | growth inhibition [3, 17]: 36% | growth inhibition ([3]; at 11.0 µM): 72% (active) | growth inhibition ([3]; at 33.0 µM): 89% (active) | growth inhibition [3, 18]: 87% (active) | growth inhibition ([3]; at 50.0 µM): 95% (active) | growth inhibition ([3]; at 100.0 µM): 93% (active) | growth inhibition ([4]; at 1.2 µM): -2% | growth inhibition ([4]; at 3.7 µM): -13% | growth inhibition [4, 17]: 9% | growth inhibition ([4]; at 11.0 µM): 9% | growth inhibition ([4]; at 33.0 µM): 8% | growth inhibition [4, 18]: 4% | growth inhibition ([4]; at 50.0 µM): -11.9% | growth inhibition ([4]; at 100.0 µM): 43% | growth inhibition ([5]; at 1.2 µM): -3% | growth inhibition ([5]; at 3.7 µM): -5% | growth inhibition ([5]; at 11.0 µM): 3% | growth inhibition ([5]; at 33.0 µM): 3% | growth inhibition ([5]; at 100.0 µM): 60% | growth inhibition [6, 17]: 4% | growth inhibition [6, 18]: 13% | growth inhibition ([6]; at 50.0 µM): 1.5% | growth inhibition ([7]; at 1.2 µM): -8% | growth inhibition ([7]; at 3.7 µM): -4% | growth inhibition ([7]; at 11.0 µM): -8% | growth inhibition ([7]; at 33.0 µM): -8% | growth inhibition ([7]; at 100.0 µM): 16% | growth inhibition [8, 17]: -2% | growth inhibition [8, 18]: 18% | growth inhibition ([8]; at 50.0 µM): -21.6% | growth inhibition ([9]; at 1.2 µM): -10% | growth inhibition ([9]; at 3.7 µM): 3% | growth inhibition [9, 17]: 8% | growth inhibition ([9]; at 11.0 µM): -5% | growth inhibition ([9]; at 33.0 µM): -7% | growth inhibition [9, 18]: 6% | growth inhibition ([9]; at 50.0 µM): -14.8% | growth inhibition ([9]; at 100.0 µM): 2% | growth inhibition ([10]; at 1.2 µM): 0% | growth inhibition ([10]; at 3.7 µM): 0% | growth inhibition ([10]; at 11.0 µM): -1% | growth inhibition ([10]; at 33.0 µM): 2% | growth inhibition ([10]; at 100.0 µM): 26% | growth inhibition ([11]; at 1.2 µM): -4% | growth inhibition ([11]; at 3.7 µM): 3% | growth inhibition ([11]; at 11.0 µM): 1% | growth inhibition ([11]; at 33.0 µM): 9% | growth inhibition ([11]; at 100.0 µM): 68% | growth inhibition ([12]; at 1.2 µM): -2% | growth inhibition ([12]; at 3.7 µM): -1% | growth inhibition ([12]; at 11.0 µM): 6% | growth inhibition ([12]; at 33.0 µM): 9% | growth inhibition ([12]; at 100.0 µM): 31% | growth inhibition [13, 17]: 7% | growth inhibition [13, 18]: 19% | growth inhibition ([13]; at 50.0 µM): 27.8% | growth inhibition ([14]; at 1.2 µM): -2% | growth inhibition ([14]; at 3.7 µM): -2% | growth inhibition ([14]; at 11.0 µM): 3% | growth inhibition ([14]; at 33.0 µM): 12% | growth inhibition ([14]; at 100.0 µM): 58%

C=C1CC(Cn2cc(Br)c(=O)[nH]c2=O)(c2ccc(-c3ccccc3)cc2)OC1=O (stereo unspecified)
growth inhibition ([1]; at 1.2 µM): 2% | growth inhibition ([1]; at 3.7 µM): 13% | growth inhibition ([1]; at 11.0 µM): 21% | growth inhibition ([1]; at 33.0 µM): 41% | growth inhibition ([1]; at 100.0 µM): 93% (active) | growth inhibition ([15]; at 1.2 µM): -4% | growth inhibition ([15]; at 3.7 µM): -5% | growth inhibition ([15]; at 11.0 µM): 3% | growth inhibition ([15]; at 33.0 µM): 9% | growth inhibition ([15]; at 100.0 µM): 16% | growth inhibition ([16]; at 1.2 µM): 0% | growth inhibition ([16]; at 3.7 µM): 9% | growth inhibition ([16]; at 11.0 µM): 29% | growth inhibition ([16]; at 33.0 µM): 55% | growth inhibition ([16]; at 100.0 µM): 94% (active) | growth inhibition ([3]; at 1.2 µM): 3% | growth inhibition ([3]; at 3.7 µM): 7% | growth inhibition [3, 17]: 8% | growth inhibition ([3]; at 11.0 µM): 17% | growth inhibition ([3]; at 33.0 µM): 36% | growth inhibition [3, 18]: 98% (active) | growth inhibition ([3]; at 50.0 µM): 98.3% (active) | growth inhibition ([3]; at 100.0 µM): 92% (active) | growth inhibition ([4]; at 1.2 µM): 5% | growth inhibition ([4]; at 3.7 µM): 15% | growth inhibition [4, 17]: 21% | growth inhibition ([4]; at 11.0 µM): 40% | growth inhibition ([4]; at 33.0 µM): 57% | growth inhibition [4, 18]: 98% (active) | growth inhibition ([4]; at 50.0 µM): 98.4% (active) | growth inhibition ([4]; at 100.0 µM): 93% (active) | growth inhibition ([5]; at 1.2 µM): 5% | growth inhibition ([5]; at 3.7 µM): 15% | growth inhibition ([5]; at 11.0 µM): 27% | growth inhibition ([5]; at 33.0 µM): 41% | growth inhibition ([5]; at 100.0 µM): 96% (active) | growth inhibition [6, 17]: 30% | growth inhibition [6, 18]: 87% (active) | growth inhibition ([6]; at 50.0 µM): 97.3% (active) | growth inhibition ([7]; at 1.2 µM): -2% | growth inhibition ([7]; at 3.7 µM): -5% | growth inhibition ([7]; at 11.0 µM): 10% | growth inhibition ([7]; at 33.0 µM): 21% | growth inhibition ([7]; at 100.0 µM): 96% (active) | growth inhibition [8, 17]: 23% | growth inhibition [8, 18]: 99% (active) | growth inhibition ([8]; at 50.0 µM): 97.8% (active) | growth inhibition ([9]; at 1.2 µM): -1% | growth inhibition ([9]; at 3.7 µM): 1% | growth inhibition [9, 17]: 10% | growth inhibition ([9]; at 11.0 µM): 25% | growth inhibition ([9]; at 33.0 µM): 53% | growth inhibition [9, 18]: 99% (active) | growth inhibition ([9]; at 50.0 µM): 98.2% (active) | growth inhibition ([9]; at 100.0 µM): 92% (active) | growth inhibition ([10]; at 1.2 µM): 2% | growth inhibition ([10]; at 3.7 µM): 10% | growth inhibition ([10]; at 11.0 µM): 16% | growth inhibition ([10]; at 33.0 µM): 29% | growth inhibition ([10]; at 100.0 µM): 92% (active) | growth inhibition ([11]; at 1.2 µM): 2% | growth inhibition ([11]; at 3.7 µM): 10% | growth inhibition ([11]; at 11.0 µM): 28% | growth inhibition ([11]; at 33.0 µM): 41% | growth inhibition ([11]; at 100.0 µM): 94% (active) | growth inhibition ([12]; at 1.2 µM): 8% | growth inhibition ([12]; at 3.7 µM): 26% | growth inhibition ([12]; at 11.0 µM): 37% | growth inhibition ([12]; at 33.0 µM): 57% | growth inhibition ([12]; at 100.0 µM): 93% (active) | growth inhibition [13, 17]: 68% | growth inhibition [13, 18]: 99% (active) | growth inhibition ([13]; at 50.0 µM): 97.2% (active) | growth inhibition ([14]; at 1.2 µM): 4% | growth inhibition ([14]; at 3.7 µM): 10% | growth inhibition ([14]; at 11.0 µM): 10% | growth inhibition ([14]; at 33.0 µM): 43% | growth inhibition ([14]; at 100.0 µM): 95% (active)
